A selection: hits, their analogues and other compounds. The true share with any hit is near 14%.
MARV entry inh – inhibitors of Marburg virus binding or cell entry. Marburg virus pseudotyped entry inhibition, cell reporter. Potency, µM (titrated, usually from 37.8 µM), for the others: at the highest dose activity change, negative = inhibition, actives largely listed as inhibitors. 1.8% of 300,000 active; calls by dose curve; tested in HEK293 cells; also: potency is read from the fitted curve at half-maximal effect
Pf growth 48h – inhibits P. falciparum growth in the first generation, 48 h | P. falciparum luciferase growth in erythrocytes, 48 h | Potency, µM (series often up to 28.7 µM), for inactives: top-dose activity change, negative = inhibition, usual class: inhibitors | 5.9% of 310,000 active; also: potency is read from the fitted curve at half-maximal effect
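First compound was added to culture medium, then infected red cells at 0.1% parasitemia and 2% hematocrit (final). After incubation at 37 C under 5% CO2, luciferase detection reagent was dispensed and light output recorded.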
HCV inh – inhibitors of hepatitis C virus infection | Huh7.5.1 HCVcc-Cre infection, luciferase reporter, 44 h | Potency, µM (series often up to 41.8 µM), inactives show top-dose activity change, negative = inhibition, usual class: inhibitors | 3.4% of 340,000 active | AID 651820; also: potency is read from the fitted curve at half-maximal effect
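Infectious HCVcc-Cre (~0.5 moi) was added to cells just after compound, with cells seeded 4 h earlier at 1,000 per well. Luciferase activity after 44 h culture reported infection; substrate was incubated 15 min at room temperature before reading.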
Pf growth 96h – P. falciparum growth inhibition at 96 hour, primary screen for plastid delayed-death inhibitors; AID 504834; P. falciparum luciferase reporter growth, 96 h; 6.9% of 320,000 active; Potency, µM (titrated, usually from 28.7 µM), for the others: top-dose activity change, negative = inhibition, hits mostly inhibitors; also: potency is read from the fitted curve at half-maximal effect
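Cell-based qHTS: luciferase-tagged P. falciparum in erythrocytes (2% hematocrit, 0.05% parasitemia final) incubated with compounds for 96 hours, 37 C, 5% CO2; luciferase detection reagent then added and luminescence measured.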
HCMV antiviral – blocks human cytomegalovirus replication | HFF cells, HCMV-luciferase reporter, 72 h; hits give low values | activity change, negative = inhibition, % at 57.5 µM | 4.5% of 410,000 active; in the data active = activity change below about -60%; inconclusive = no clear call, values can overlap the other calls; inactive = above about -39%
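Compounds were evaluated in HFFs infected with an HCMV luciferase reporter virus (MOI 1 PFU/cell). Luciferase in lysates collected 72 h post infection served as the replication measure.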
Lassa entry inh – Lassa virus entry inhibition; 1.2% of 300,000 active; Lassa virus pseudotype entry inhibition, cell reporter; Potency, µM (titrated, usually from 37.9 µM), for the others: at the top dose activity change, negative = inhibition, actives largely listed as inhibitors; calls by dose curve; tested in HEK293 cells; also: potency is read from the fitted curve at half-maximal effect; nearly all actives have a fitted effect of over 50% in size
An asterisk follows results filed as active; ? = inconclusive; . = no result shown; [ ] = dose if it differs, or a comment. Unless noted, calls follow the shape of the dose curve; as a rule, active = well fitted inhibition curve with a large enough effect; inconclusive = small, poorly fitted or top-dose-only effect, or another doubt; inactive = no such curve, though single readings can be large or run the other way. % is scaled to controls: 0 for no effect and ±100 for the full control effect.

SMILES	MARV entry inh	Pf growth 48h	HCV inh	Pf growth 96h	HCMV antiviral	Lassa entry inh
CCOC(=O)c1c(-c2ccccc2)csc1NC(=O)CSc1ccccc1	?	?	-16.1%	15.4%	-3.6	?
Cn1c(CC(O)c2nc3ccccc3n2C)nc2ccccc21 (stereo not drawn)	.	.	.	.	-10.2	.
COc1ccc(-n2cnc3cc(NS(=O)(=O)c4ccc(C)cc4)ccc32)cc1	7.2%	.	.	?	.	.
O=C(Nc1ccc(-c2nc3ccccc3o2)c(O)c1)c1cc(-n2cnnc2)ccc1Cl	?	9.28µM*	11.2µM*	-16.0%	-94.5*	2.9%
CCN1C(=O)C(CC(=O)Nc2ccc(OC)cc2)N(Cc2ccc(OC)c(OC)c2)C1=S (stereo not drawn)	0.3%	10.4µM*	-0.9%	?	8.6	14.4%
COc1ccc(CNS(=O)(=O)c2c(C)[nH]c(C)c2C(=O)N2CCCC2)cc1	.	-2.3%	1.3%	9.6%	-62.0*	.
CC(C)(C)c1ccc(C(=O)N2CCC2(C)C(=O)NCCC#N)cc1 (stereo not drawn)	.	.	.	.	5.9	.
Cc1cccc(N(CC(=O)NC2CCCCC2)C(=O)CCCC(=O)Nc2ccccn2)c1	-25.2%	11.7µM*	-11.7%	-21.8%	13.8	-3.7%
CCCN(CC(=O)Nc1ccccc1OC)C(=O)c1cccc(S(=O)(=O)NCc2ccccc2)c1	?	?	-11.8%	10.4µM*	-26.0	-22.2%
COCCNC(=O)CN(C(=O)Cn1nnc2ccccc21)c1ccc(F)c(Cl)c1	27.1%	17.5%	14.5%	10.4µM*	65.9	19.1%
CCc1ccccc1OCC(=O)Nc1cc(S(=O)(=O)N(CC)CC)ccc1N1CCOCC1	.	1.31µM*	?	1.17µM*	32.5	.
CC(C)OC(=O)C1CC(C)(O)C(=O)C(C(=O)OC(C)C)C1c1ccc([N+](=O)[O-])cc1 (stereo not drawn)	?	?	1.0%	?	-64.3*	-16.5%[46.1 µM]
c1cncc(CSc2ccc(-c3ccc4c(c3)OCO4)nn2)c1	?	335.8%	?	0.0%	50.0	?
COC(=O)c1sccc1S(=O)(=O)N(CC(=O)Nc1ccccc1)c1ccccc1	.	.	.	.	?	20.8%[46.1 µM]
CN(C(=O)CCN1C(=O)/C(=C/c2ccc(F)cc2)SC1=S)C1CCS(=O)(=O)C1 (stereo not drawn)	.	.	.	.	13.7	.
Cc1cccc2sc(N(CCN(C)C)C(=O)C3CCN(S(=O)(=O)c4cccs4)CC3)nc12	-2.1%	11.7µM*	?	?	-4.8	10.5%
CN(Cc1ccccc1)C(=O)c1cccc(NC(=O)Cc2cccc(NC(=O)C3CCN(C(=O)C4CC4)CC3)c2)c1	.	.	?	.	4.0	.
COc1ccc2oc(C(=O)Nc3nc(-c4ccccn4)cs3)c(C)c2c1	0.7%	?	?	6.57µM*	23.4	4.4%
CC(C)(C)c1cc(Cl)ccc1OCCOCCN1CCCC1	8.91µM*	?	?	-8.7%	-10.2	?
COc1ccc(CCN2C(=S)N(C)C(=O)C2CC(=O)Nc2ccc(F)cc2)cc1 (stereo not drawn)	?	?	-17.8%	13.1µM*	-8.0	-16.7%
O=C(c1cc(COc2cccc3cnccc23)on1)N1CCCC(CCCO)C1 (stereo not drawn)	.	39.6%	1.41µM*	4.6%	-85.5*	.
Cn1c(SCC(=O)Nc2ccc3nc(SCC(=O)N4CCCC4)sc3c2)nnc1-c1ccc(N)cc1	-12.3%	.	?	1.31µM*	.	4.2%
S=C(NCCc1ccccc1)N/N=C/c1cccs1	.	.	-15.3%	.	47.2	.
CC1(C(=O)NS(=O)(=O)C2CC2)CCCN(C(=O)c2ccc(F)c(Cl)c2)C1 (stereo not drawn)	.	.	.	.	25.4	.
CCOc1ccccc1CN1CCC(N2CCOCC2)CC1	.	0.5%[0.00184 µM]	9.4%	8.2%	-21.1	.
Cc1cccc(NC(=O)c2cccc(S(=O)(=O)N3CCCCC3)c2)c1	-23.8%[46.1 µM]	?	?	42.9%	-28.4	?
Cc1ccccc1NC(=O)c1cc2c(C)nc3ccccc3c2o1	-7.8%[46.1 µM]	?	?	3.7%	-83.2*	-23.3%

Screens (PubChem)
